# Bioassay records: PubChem, several laboratories
# CF NFkB inh: inhibitors of PAF-induced NF-kB signaling, primary screen, cell-based, GFP fluorescence, uHTS; AID 588850, 2011; inhibition, % at 5 µM; KKLEB NF-kB-GFP reporter, GFP fluorescence overnight; 360,000 tested, 0.86% active;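 active means at least 50% inhibition at 5 µM, scaled per plate between neutral and stimulator controls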;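 further: PAF is a Pseudomonas aeruginosa culture filtrate used as stimulus; plate controls were PAF-stimulated DMSO wells for no effect and unstimulated DMSO wells for full effect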
# Peg3 prom inh: Peg3 promoter-driven luciferase inhibitors, primary screen, cell-based, HeLa, luciferase luminescence; HeLa PEG-Prom luciferase reporter, overnight; inhibition, % at 20 µM; 360,000 tested, 1.7% active; AID 588405, 2011;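 active means inhibition of at least 50% at 20 µM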
# EBV LMP1 NFkB: EBV LMP1-driven NF-kappaB luciferase reporter inhibitors, primary screen, cell-based, luminescence, single point. 350,000 tested, 0.69% active. inhibition, % at 12.5 µM. LMP1-induced NF-kappaB luciferase reporter cells; in the data active means inhibition above about 41%;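 further: 0% = neutral control wells and 100% = reference inhibitor control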
# TRPM1 prom inh: inhibitors of MITF-dependent TRPM1 promoter reporter, primary screen, cell-based, SK-MEL-5, single point, luciferase | SK-MEL-5 TRPM1 promoter luciferase, 24 h | inhibition, % at 12.5 µM | 330,000 tested, 0.83% active | AID 488899, 2010;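 active means mean inhibition across replicates of 60% or more, whatever share of single replicates reaches that level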
# HIF-2a block: HIF-2a reporter inhibitors, primary screen, luminescence, 786-0 RCC cells; inhibition, % at 18.8 µM; AID 624352, 2012; 360,000 tested, 0.72% active; 786-0 RCC cells HIF-2a reporter, luciferase luminescence, overnight;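 active means inhibition of the luminescence signal of 40% or more relative to plate controls, in a single-dose primary screen at 18.75 µM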
# KKLEB cytotox: cytotoxicity in KKLEB CF airway cells, primary screen, cytotoxicity control for CF NF-kB inhibitor project, cell-based, uHTS, fluorescence assay plates | KKLEB CF airway cells viability, ATPlite luminescence, overnight; hits give low values; cells stimulated with P. aeruginosa culture filtrate | 360,000 tested, 0.36% active | activity change (cytotoxicity), % at 5 µM;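 active means corrected activity change at or below -50% at 5 µM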
# Active calls of the source: *; . = no result shown. An excerpt weighted towards active compounds, which were near 3% of everything screened.
SMILES,CF NFkB inh,Peg3 prom inh,EBV LMP1 NFkB,TRPM1 prom inh,HIF-2a block,KKLEB cytotox
CC(C)C(N)c1csc(NC(=O)Nc2cccc(C(F)(F)F)c2)n1 (stereo not drawn),7.9,96.7*,.,.,-6.3,-10.5
CCCc1nc(SCC(=O)NCc2ccco2)c2c(=O)n(C)c(=O)n(C)c2n1,9.3,23.1,66.5*,-5.9,4.7,3.4
COc1ccc(OC(=O)N2CCOCC2)cc1,-2.8,-28.4,-8.9,-5.0,-36.1,1.4
CCOC(=O)CSC1=N/C(=C\c2cccnc2)C(=O)N1c1ccc(OC)cc1,34.6,3.2,56.2*,3.4,17.4,7.1
O=C(O)c1cccc(NC2=C(Cl)C(=O)c3ccccc3C2=O)c1,-12.1,-128.4,2.1,35.7,-80.9,-0.8
CCNC(=O)C[C@@H]1CC[C@@H]2NC[C@@H](O)COC[C@H]2O1,.,.,.,.,-5.6,.
COC(=O)C(Sc1ccc(Cl)cc1)C1SC(=S)N(Cc2ccccc2)C1=O (stereo not drawn),57.8*,9.8,34.3,.,-5.9,-11.3
C[C@@]12CCC=C[C@H]1[C@H](c1ccc3ccccc3c1)N(Cc1ccccc1)C2=O,45.4,25.9,6.7,-6.5,26.0,-24.7
C[C@H]1CN([C@@H](C)CO)S(=O)(=O)c2ccc(-c3cncnc3)cc2O[C@H]1CN(C)C(=O)NC1CCCC1,8.0,-2.1,-4.6,.,9.5,-17.2
N=c1c2c(n(Cc3ccc([N+](=O)[O-])cc3)c3c1CCC3)CCCC2,-4.0,13.2,7.2,6.2,5.9,7.4
CCCCn1c(=O)[nH]c(=O)c2c1nc(CN1C(=O)c3ccccc3S1(=O)=O)n2CCC,6.5,10.6,10.0,0.8,1.0,-11.0
Cc1ccc2nsnc2c1S(=O)(=O)N(Cc1cc2cccc(C)c2[nH]c1=O)CC1CCCO1 (stereo not drawn),34.7,84.1*,4.3,9.0,6.2,-20.2
CC(=O)N1c2ccc(S(=O)(=O)NCC3CCC(C(=O)Nc4cc(C)ccn4)CC3)cc2CC1C (stereo not drawn),26.0,87.7*,-4.2,22.5,9.8,-2.9
COc1ccc(C#Cc2cnc3c(c2)C(=O)N([C@@H](C)CO)C[C@@H](C)[C@@H](CN(C)CC2CCOCC2)O3)cc1,-17.8,-15.7,-7.1,.,-6.6,6.5
COCCNC(=O)c1cc2c(c(-c3cccc(C#Cc4ccc(OC)c(OC)c4)c3)n1)[C@@H](CCO)N(S(=O)C(C)(C)C)C2 (stereo partly drawn),-33.0,-26.1,.,.,-23.4,0.4
COc1ccccc1-c1cc(C(F)(F)F)nc(S(=O)(=O)CCCC(=O)Nc2cccnc2Cl)n1,72.5*,110.6*,-24.1,77.2*,34.1,-54.8*
C[C@@H]1CN([C@@H](C)CO)S(=O)(=O)c2ccc(Br)cc2O[C@H]1CN(C)C(=O)Nc1ccc(C(F)(F)F)cc1,-12.8,52.5*,-1.0,.,-12.9,-24.6
OC(c1ccc(Cl)c(Cl)c1)c1ncc(-c2ccccc2F)[nH]1 (stereo not drawn),-7.2,30.3,.,.,-1.3,1.4
Cc1cccc(N2CCN(C(=O)c3ccc4nc(-c5ccco5)c(-c5ccco5)nc4c3)CC2C)c1 (stereo not drawn),6.0,62.9*,7.8,21.5,15.3,14.9
CCN=C1S/C(=C\c2cc(OCC)c(O)cc2Br)C(=O)N1CC,46.6,51.2*,53.6*,-14.6,15.2,-28.7
CCOC(=O)C1=CCN(S(=O)(=O)c2ccccc2C)C1c1ccc(C)cc1 (stereo not drawn),-6.3,12.0,.,.,3.4,-2.2
O=C(CCc1ccc(F)c(F)c1)NC1CCCN(Cc2ccc(Cl)cc2)C1 (stereo not drawn),-16.6,6.8,79.9*,-3.8,5.1,-6.9
O=C(Nc1ccc(OC(F)F)cc1)Nc1cccc(C(F)(F)F)c1,63.1*,-0.5,29.0,22.2,-19.2,-52.3*
COc1cccc(-c2nc(C(=O)NCC3CCCO3)cc3c2[nH]c2ccccc23)c1 (stereo not drawn),-43.8,55.7*,7.7,-2.9,-9.8,3.7
CCOC(=O)[C@]12CCC=C1N(Cc1ccc3c(c1)OCO3)C(=O)[C@H](CC(=O)N1CCN(C(=O)c3ccco3)CC1)C2,.,.,.,.,2.7,.
SMILES,CF NFkB inh,Peg3 prom inh,EBV LMP1 NFkB,TRPM1 prom inh,HIF-2a block,KKLEB cytotox
C=C[C@]1(C)C=C2CC[C@H]3[C@@](C)(CCC[C@@]3(C)C(=O)O)[C@@H]2CC1,15.9,5.6,2.0,0.0,13.9,-8.0
CC(C(=O)O/N=C(\N)c1ccccn1)c1ccc([N+](=O)[O-])cc1 (stereo not drawn),3.6,-9.8,-1.4,-1.9,-29.2,-2.1
COc1cccc(C(O)c2nc(-c3cccc(F)c3)cs2)c1 (stereo not drawn),3.7,-3.1,.,.,-52.5,-5.6
COc1cc(OC)c(C#N)c(S(=O)(=O)Cc2ccccc2)c1,6.2,5.5,-4.1,-8.4,6.9,-7.6
CCNC(=S)NNC(=O)c1cc(-c2ccc(OCC)cc2)nc2ccccc12,-5.2,-28.5,57.0*,22.2,-15.1,-51.4*
O=C(C=Cc1ccccc1)c1ccc([N+](=O)[O-])cc1,-5.8,40.2,56.3*,-8.2,-54.5,1.3
COc1cc(NC(=O)COc2ccccc2[N+](=O)[O-])ccc1NC(=O)c1cccs1,29.6,56.9*,-17.6,74.4*,-170.3,-8.8
Cc1ccc(C)c(S(=O)(=O)Nc2ccc(O)c3ccccc23)c1,85.6*,13.0,9.8,25.6,-9.6,-52.9*
CC(=O)Nc1ccc(C=NNC(=O)CCCC(=O)NN=Cc2ccc(NC(C)=O)cc2)cc1,0.2,-3.1,80.6*,-5.0,17.1,12.4
C[C@H](CO)N1C[C@H](C)[C@@H](CN(C)S(=O)(=O)c2ccc(F)cc2)OCc2cn(nn2)CCCC1=O,-3.4,5.4,-0.4,.,2.7,12.9
CC(=O)Nc1ccc(C(=O)Nc2cccc(S(=O)(=O)N(C)c3ccccc3)c2)cc1,-10.3,40.6,4.4,7.2,13.8,0.0
Cn1cnc([N+](=O)[O-])c1S(=O)(=O)Oc1ccccc1,42.1,102.8*,-12.3,37.4,24.6,3.9
Cc1ccc(S(=O)(=O)N2[C@@H](c3cccc(Cl)c3)C(C(=O)OC(C)(C)C)=CC[C@H]2c2ccc(C(C)C)cc2)cc1,6.3,19.1,.,.,9.5,-22.0
O=C(/C=C/[C@H]1O[C@@H](n2cnc3c(NC(=O)c4ccccc4)ncnc32)[C@H](O)[C@@H]1O)N[C@@H](CO)Cc1c[nH]c2ccccc12,-17.8,14.0,.,.,9.4,4.9
O=C1C=CC(=O)N1c1ccc2c(c1)Cc1cc(F)ccc1-2,26.4,97.4*,4.8,4.1,-4.9,-12.2
OC(c1ccccc1)(c1nc(-c2cccc(F)c2)cs1)C(F)(F)F (stereo not drawn),16.3,11.1,.,.,15.8,4.8
CC(NC(=O)Cn1ncc(Cl)c(Cl)c1=O)C12CC3CC(CC(C3)C1)C2 (stereo not drawn),84.0*,97.4*,-94.3,108.5*,91.0*,-78.5*
